# According to PubChem BioAssay (NCATS):
# Inconclusive results are not listed. The source made the active and inactive calls. The call rests on the fitted dose curve; in most records, active means well fitted curve in the direction sought with a large enough effect; inconclusive means small, poorly fitted or top-dose-only effect, or another doubt; inactive means no such curve, though single readings can be large; an effect the other way counts as inactive or inconclusive.
# Assay: BET inhibitor-based combinations targeting novel dependencies in MECOM-rearranged (r) AML: UCSD-AML1 cell line (AID 2202235); further: nearly all actives have a fitted effect of over 40% in size;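 on viability (% of control): plate controls were DMSO vehicle wells for no effect and blank wells for full effect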
# Conditions: UCSD-AML1 AML cells viability, CellTiter-Glo, 48 h; series mostly up to 46 µM; viability (% of control): at the top concentration
# How it was run: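 Each compound is tested in an 11-point concentration series against 500 seeded cells/well for 48 hr. The luminescent viability signal is normalized to DMSO and blank wells, then reduced to AUC and a cell-line-centred Z-AUC.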
# Potency means the concentration at half of the fitted maximal effect.
SMILES,Potency,viability (% of control)
CCN(C)S(=O)(=O)Nc1ccc(F)c(C(=O)c2c[nH]c3ncc(-c4cnc(C5CC5)nc4)cc23)c1F,20.9 µM (active),
CS(=O)(=O)c1ccc(-c2cnc(NCc3ccco3)n3cnnc23)cc1,,101% (inactive)
CC(=O)CC(c1ccccc1)c1c(O)c2ccccc2oc1=O (stereo unspecified),,103% (inactive)
CC(C)(c1ccc(OCC(O)CO)cc1)c1ccc(OCC(O)CCl)cc1 (stereo unspecified),,91% (inactive)
Nc1nc2cc(-c3ccc4ncc(C(=O)N5CCOCC5)n4c3)ccc2o1,8.33 µM (active),
CN(C)c1ccc(C(=O)NCCCCCCC(=O)NO)cc1,1.05 µM (active),
CCOC(=O)[C@H](CCc1ccccc1)N[C@H]1CCc2ccccc2N(CC(=O)O)C1=O,,91.7% (inactive)
COc1cc2c(cc1OC)CN(CCc1ccc(-n3nnc(-c4cc(OC)c(OC)cc4NC(=O)c4cc(=O)c5ccccc5o4)n3)cc1)CC2,,106% [at 0.315 µM] (inactive)
CC[C@H](C)C(=O)O[C@H]1C[C@H](O)C=C2C=C[C@H](C)[C@H](CC[C@@H](O)C[C@@H](O)CC(=O)O)[C@H]21,,114% (inactive)
CSC[C@H]1CN(Cc2c[nH]c3c(N)ncnc23)C[C@@H]1O,,90.7% (inactive)
Cc1noc(C)c1-c1ccc(-c2cc(C(N)=O)c(NC(N)=O)s2)c(O[C@H]2CCNC2)c1,,105% (inactive)
C[C@@H](C(=O)Nc1ccc(Cl)cc1)C1CCC(c2ccnc3ccc(F)cc23)CC1 (stereo partly specified),,104% (inactive)
Nc1nc(F)nc2c1ncn2C1OC(COP(=O)(O)O)C(O)C1O (stereo unspecified),2.63 µM (active),
Cc1ccc(NC(=O)[C@H]2CCCN(C(=O)c3c(C)cccc3F)[C@H]2c2ccc(NC3CCCC3)cc2)cc1C(F)(F)F,,108% (inactive)
CC(C)(C(=O)NCC(F)(F)C(F)(F)F)C(=O)N[C@@H]1C(=O)Nc2ccccc2-c2ccccc21,,103% (inactive)
CN[C@@H](C)C(=O)N[C@@H]1C(=O)N(Cc2c(C)ccc3ccccc23)c2ccc(C#N)cc2N(C(C)=O)[C@H]1C,,101% (inactive)
CC(/C=C1\SC(=S)N(CC(=O)O)C1=O)=C\c1ccccc1,,97.4% (inactive)
O=c1oc2cc(O)ccc2s1,,108% (inactive)
CCOc1cc(/C=C2/C(=O)N(c3ccccc3)N=C2C)cc(Cl)c1OCC(=O)OC,,101% (inactive)
C[C@H]1C[C@H]2[C@@H]3CCC4=CC(=O)C=C[C@]4(C)[C@H]3C(=O)C[C@]2(C)[C@@]1(O)C(=O)CO,,106% (inactive)

# Assay: BET inhibitor-based combinations targeting novel dependencies in MECOM-rearranged (r) AML: AML-191 cell line (AID 2202236; further: nearly all actives have a fitted effect of over 35% in size;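 on viability (% of control): plate controls were vehicle wells for no effect and wells without cells for full effect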)
# Conditions: AML-191 viability, CellTiter-Glo luminescence, 48 h; series mostly up to 46 µM; viability (% of control): at the top concentration
# How it was run: (§1)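 A 48 hr incubation preceded viability reading by CellTiter-Glo, with 15 min room-temperature development. Dose series had 11 points; normalization used DMSO and empty wells; AUC was computed and mean-centered per line as Z-AUC.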
SMILES,viability (% of control),Potency
CN1C(=O)[C@@H](NC(=O)c2cc(Cc3ccccc3)on2)COc2ccccc21,93% (inactive),
CCN(C)S(=O)(=O)Nc1ccc(F)c(C(=O)c2c[nH]c3ncc(-c4cnc(C5CC5)nc4)cc23)c1F,,16.6 µM (active)
O=C(O)c1ccccc1-c1ccc(/C=c2\sc3nc4cc(Br)cnc4n3c2=O)o1,92.4% [at 15.6 µM] (inactive),
CC(=O)CC(c1ccccc1)c1c(O)c2ccccc2oc1=O (stereo unspecified),105% (inactive),
CN(C)c1ccc(C(=O)NCCCCCCC(=O)NO)cc1,,1.18 µM (active)
CCOC(=O)[C@H](CCc1ccccc1)N[C@H]1CCc2ccccc2N(CC(=O)O)C1=O,107% (inactive),
COc1cc2c(cc1OC)CN(CCc1ccc(-n3nnc(-c4cc(OC)c(OC)cc4NC(=O)c4cc(=O)c5ccccc5o4)n3)cc1)CC2,99.1% [at 0.315 µM] (inactive),
CN(C)N=Nc1nc[nH]c1C(N)=O,,14.8 µM (active)
CC[C@H](C)C(=O)O[C@H]1C[C@H](O)C=C2C=C[C@H](C)[C@H](CC[C@@H](O)C[C@@H](O)CC(=O)O)[C@H]21,98.7% (inactive),
CSC[C@H]1CN(Cc2c[nH]c3c(N)ncnc23)C[C@@H]1O,100% (inactive),
Cc1noc(C)c1-c1ccc(-c2cc(C(N)=O)c(NC(N)=O)s2)c(O[C@H]2CCNC2)c1,93.3% (inactive),
Nc1nc(F)nc2c1ncn2C1OC(COP(=O)(O)O)C(O)C1O (stereo unspecified),,6.61 µM (active)
Cc1ccc(NC(=O)[C@H]2CCCN(C(=O)c3c(C)cccc3F)[C@H]2c2ccc(NC3CCCC3)cc2)cc1C(F)(F)F,104% (inactive),
CC(C)(C(=O)NCC(F)(F)C(F)(F)F)C(=O)N[C@@H]1C(=O)Nc2ccccc2-c2ccccc21,97.3% (inactive),
C[C@@H](Nc1cc(F)cc(F)c1)c1cc(C(=O)N(C)C)cc2c(=O)cc(N3CCOCC3)oc12,,23.5 µM (active)
Nc1nc(N)c2nc(-c3cccc(Cl)c3)c(N)nc2n1,,5.25 µM (active)
CC(/C=C1\SC(=S)N(CC(=O)O)C1=O)=C\c1ccccc1,102% (inactive),
O=c1oc2cc(O)ccc2s1,89.3% (inactive),
CCOc1cc(/C=C2/C(=O)N(c3ccccc3)N=C2C)cc(Cl)c1OCC(=O)OC,112% (inactive),
C[C@H]1C[C@H]2[C@@H]3CCC4=CC(=O)C=C[C@]4(C)[C@H]3C(=O)C[C@]2(C)[C@@]1(O)C(=O)CO,106% (inactive),

# Assay: BET inhibitor-based combinations targeting novel dependencies in MECOM-rearranged (r) AML: AML-194 cell line (AID 2202237; further: nearly all actives have a fitted effect of over 40% in size;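 on viability (% of control): plate controls were vehicle wells for no effect and wells without cells for full effect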)
# Conditions: AML-194 (MECOM-r AML) viability, CellTiter-Glo, 48 h; series mostly up to 46 µM; viability (% of control): at the top concentration
# How it was run: as §1
SMILES,viability (% of control),Potency
O=C(O)c1ccccc1-c1ccc(/C=c2\sc3nc4cc(Br)cnc4n3c2=O)o1,90.6% [at 15.6 µM] (inactive),
CC(=O)CC(c1ccccc1)c1c(O)c2ccccc2oc1=O (stereo unspecified),98.3% (inactive),
CC(C)(c1ccc(OCC(O)CO)cc1)c1ccc(OCC(O)CCl)cc1 (stereo unspecified),89.6% (inactive),
CN(C)c1ccc(C(=O)NCCCCCCC(=O)NO)cc1,,1.32 µM (active)
CCOC(=O)[C@H](CCc1ccccc1)N[C@H]1CCc2ccccc2N(CC(=O)O)C1=O,119% (inactive),
CCC[C@H](NC(=O)[C@@H]1[C@H]2CCC[C@H]2CN1C(=O)[C@@H](NC(=O)[C@@H](NC(=O)c1cnccn1)C1CCCCC1)C(C)(C)C)C(=O)C(=O)NC1CC1,91.7% (inactive),
COc1cc2c(cc1OC)CN(CCc1ccc(-n3nnc(-c4cc(OC)c(OC)cc4NC(=O)c4cc(=O)c5ccccc5o4)n3)cc1)CC2,95.7% [at 0.315 µM] (inactive),
CN(C)N=Nc1nc[nH]c1C(N)=O,109% (inactive),
CC[C@H](C)C(=O)O[C@H]1C[C@H](O)C=C2C=C[C@H](C)[C@H](CC[C@@H](O)C[C@@H](O)CC(=O)O)[C@H]21,109% (inactive),
CSC[C@H]1CN(Cc2c[nH]c3c(N)ncnc23)C[C@@H]1O,91.7% (inactive),
Cc1noc(C)c1-c1ccc(-c2cc(C(N)=O)c(NC(N)=O)s2)c(O[C@H]2CCNC2)c1,103% (inactive),
C[C@@H](C(=O)Nc1ccc(Cl)cc1)C1CCC(c2ccnc3ccc(F)cc23)CC1 (stereo partly specified),99.1% (inactive),
CCC(=O)O[C@]1(C(=O)CO)CC[C@H]2[C@@H]3CCC4=CC(=O)CC[C@]4(C)[C@H]3CC[C@@]21C,87.5% (inactive),
Nc1nc(F)nc2c1ncn2C1OC(COP(=O)(O)O)C(O)C1O (stereo unspecified),,9.34 µM (active)
Cc1ccc(NC(=O)[C@H]2CCCN(C(=O)c3c(C)cccc3F)[C@H]2c2ccc(NC3CCCC3)cc2)cc1C(F)(F)F,110% (inactive),
CC(C)(C(=O)NCC(F)(F)C(F)(F)F)C(=O)N[C@@H]1C(=O)Nc2ccccc2-c2ccccc21,102% (inactive),
CN[C@@H](C)C(=O)N[C@@H]1C(=O)N(Cc2c(C)ccc3ccccc23)c2ccc(C#N)cc2N(C(C)=O)[C@H]1C,86.6% (inactive),
CC(/C=C1\SC(=S)N(CC(=O)O)C1=O)=C\c1ccccc1,109% (inactive),
O=c1oc2cc(O)ccc2s1,103% (inactive),
CCOc1cc(/C=C2/C(=O)N(c3ccccc3)N=C2C)cc(Cl)c1OCC(=O)OC,95.5% (inactive),
C[C@H]1C[C@H]2[C@@H]3CCC4=CC(=O)C=C[C@]4(C)[C@H]3C(=O)C[C@]2(C)[C@@]1(O)C(=O)CO,102% (inactive),
